Eight compounds from the supplement of paper PMC12808144 can be followed below.

The subject of one test is Mel-DCC-11. Description: cell viability relative to DMSO control (fraction of DMSO control); higher = less cytotoxic, active = 0.5 or less. The note with it: 1 µM; 120 h. An outline of the steps:
(§1)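 Three cell types were screened against 315 approved anti-cancer drugs from TargetMol, acoustically pre-spotted in 384-well plates at 1 µM in duplicate over 120 h: NHEM-hTERT immortalized melanocytes (2500/well), patient-derived Mel-DCC-11 and its resistant subline Mel-DCC-11-R (both 1500/well), all in 40 µl per well. The subline was tested alone and with 8 µM of its selecting drug. Viability, measured by luminescence, was normalised to vehicle controls and averaged across duplicates, with ATPlite 1step as the readout.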

The next test has as its system NHEM-hTERT. The description is as above. The conditions noted are these: 1 µM; 120 h. A digest of the protocol: as §1
A further test deals with Mel-DCC-11-R. Description: cell viability relative to DMSO control (fraction of DMSO control); higher = less cytotoxic, active = 0.8 or less. The note with it: 1 µM, 120 h. An outline of the steps:
as §1

Unmarked numbers belong to inactive results.

Take `C[C@@H]1O[C@@H](O[C@H]2[C@H](Oc3cc(O)c4c(c3)O[C@H](c3ccc(O)cc3)CC4=O)O[C@H](CO)[C@@H](O)[C@@H]2O)[C@H](O)[C@H](O)[C@H]1O` [Naringin]: the cell viability in the test with Mel-DCC-11 is 0.983; in the test with NHEM-hTERT, 0.986; with Mel-DCC-11-R (vemurafenib co-treatment 0 µM), 1.02; with Mel-DCC-11-R (vemurafenib co-treatment 8 µM), 1.19.

Regarding `O=C1c2c(O)ccc(O)c2C(=O)c2c(NCCNCCO)ccc(NCCNCCO)c21` [Mitoxantrone], in the test with NHEM-hTERT, the cell viability was 0.695.

For the compound `Nc1nc(=O)c2c([nH]1)NC[C@H](CNc1ccc(C(=O)N[C@@H](CCC(=O)[O-])C(=O)[O-])cc1)N2C=O.[Ca+2]` [Calcium Levofolinate], the cell viability with NHEM-hTERT was 1.02.

On to `COc1cc2c(cc1O)CC[C@@H]1[C@@H]2CC[C@]2(C)[C@@H](O)CC[C@@H]12` [2-Methoxyestradiol], for which the values for the cell viability in the test on NHEM-hTERT, with Mel-DCC-11-R (vemurafenib co-treatment 0 µM) and in the test with Mel-DCC-11-R (vemurafenib co-treatment 8 µM) were 0.87, 1.29 and 0.985, respectively.

Take `CC(=O)Nc1cccc(-n2c(=O)n(C3CC3)c(=O)c3c(Nc4ccc(I)cc4F)n(C)c(=O)c(C)c32)c1` [Trametinib]: the cell viability with NHEM-hTERT is 0.453 (active); with Mel-DCC-11-R (vemurafenib co-treatment 0 µM), 0.206 (active); in the test with Mel-DCC-11-R (vemurafenib co-treatment 8 µM), 0.165 (active).

Take `O=c1[nH]c(=O)n(C2CCCO2)cc1F` (centres undefined) [Tegafur]: the cell viability was 0.922 in the test with NHEM-hTERT, 0.895 in the test on Mel-DCC-11-R (vemurafenib co-treatment 0 µM) and 0.865 in the test on Mel-DCC-11-R (vemurafenib co-treatment 8 µM).

For the compound `COC(=O)C1=C(C)NC(C)=C(C(=O)OC)C1c1ccccc1[N+](=O)[O-]` [Nifedipine], the cell viability with NHEM-hTERT was 1.03; in the test on Mel-DCC-11-R (vemurafenib co-treatment 0 µM) it was 1.1; in the test with Mel-DCC-11-R (vemurafenib co-treatment 8 µM), 1.18.

With `C[C@@H]1C[C@H]2[C@@H]3CCC4=CC(=O)C=C[C@]4(C)[C@@]3(F)[C@@H](O)C[C@]2(C)[C@@]1(O)C(=O)COP(=O)([O-])[O-].[Na+].[Na+]` [Dexamethasone Sodium Phosphate], the cell viability with NHEM-hTERT is 1.2.
